Experimental data reported in PubChem BioAssay (NCI).
This is part of a sample that, as a whole, favours compounds with a hit. Of some 83,000 tested, about 20% had one in any assay.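 Negative percent growth values reflect cell death: -40 means 40% of the cells present at the start died, and -100 means all died.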 Calls of active or inactive are those of the source. Rule for the calls: active = growth percent below 10; inactive = the rest.

Tests used:
Assay in all cases: NCI-60 one-dose screen, 48 h (100 = growth as untreated, 0 = no growth, -100 = all killed)
Details in all cases: 10 µM unless noted
SR leukemia = tested on: SR leukemia
RPMI-8226 leukemia = tested on: RPMI-8226 leukemia
OVCAR-8 ovarian = tested on: OVCAR-8 ovarian
OVCAR-5 ovarian = tested on: OVCAR-5 ovarian
OVCAR-4 ovarian = tested on: OVCAR-4 ovarian
SK-OV-3 ovarian = tested on: SK-OV-3 ovarian
IGROV1 ovarian = tested on: IGROV1 ovarian
OVCAR-3 ovarian = tested on: OVCAR-3 ovarian
HS 578T breast = tested on: HS 578T breast
NCI/ADR-RES ovarian = tested on: NCI/ADR-RES ovarian

Measured: growth

CCN1CCN(C(=O)[C@]23CCC(C)(C)C[C@@H]2C2=CC[C@@H]4[C@@]5(C)C/C(=C/c6ccncc6)C(=O)C(C)(C)[C@@H]5CC[C@@]4(C)[C@]2(C)CC3)CC1
active: SR leukemia -29.1% | RPMI-8226 leukemia -32.1% | OVCAR-8 ovarian 7.29% | OVCAR-5 ovarian -20.4% | OVCAR-4 ovarian 6.7% | IGROV1 ovarian -9.63% | OVCAR-3 ovarian -85.7% | HS 578T breast -23.6% | NCI/ADR-RES ovarian -49.2%
inactive: SK-OV-3 ovarian 16.2%

COc1ccc(NC(=O)c2ccc3c(c2)nc(-c2cc4ccccc4[nH]c2=O)n3-c2cc(C(C)(C)C)[nH]n2)cc1
inactive: SR leukemia 84.8% | RPMI-8226 leukemia 83.9% | OVCAR-8 ovarian 97.6% | OVCAR-5 ovarian 95.9% | OVCAR-4 ovarian 86.5% | SK-OV-3 ovarian 111% | IGROV1 ovarian 80.7% | OVCAR-3 ovarian 100% | HS 578T breast 80.9% | NCI/ADR-RES ovarian 103%

CC1(C)C(=O)/C(=C\c2cccnc2)C[C@]2(C)[C@H]3CC[C@@H]4[C@@H](C(=O)/C=C/c5ccncc5)CC[C@@]4(C)[C@]3(C)CC[C@@H]12
inactive: OVCAR-8 ovarian 19.5% | OVCAR-5 ovarian 18.1% | OVCAR-4 ovarian 18.9% | SK-OV-3 ovarian 64.2% | HS 578T breast 31.7%
active: SR leukemia 5.46% | RPMI-8226 leukemia -7.22% | IGROV1 ovarian -28.1% | OVCAR-3 ovarian -48.6% | NCI/ADR-RES ovarian -0.549%

CCCCC[C@H]1C/C=C2/C(=O)C(Cl)=C[C@@H]2C/C=C\CCCC(=O)O1
active: SR leukemia 2.6% | RPMI-8226 leukemia -23.5% | OVCAR-8 ovarian -19.1% | OVCAR-5 ovarian -64.9% | SK-OV-3 ovarian -15.2% | IGROV1 ovarian -61% | OVCAR-3 ovarian -89.5%
inactive: OVCAR-4 ovarian 16.3% | HS 578T breast 29.7% | NCI/ADR-RES ovarian 12.1%

COc1cc(-c2cc3ncccc3c3nc(N)c4cccnc4c23)cc(OC)c1OC
inactive: SR leukemia 28.3% | RPMI-8226 leukemia 23.2% | OVCAR-8 ovarian 26.9% | OVCAR-5 ovarian 35.7% | OVCAR-4 ovarian 54.3% | SK-OV-3 ovarian 20.5% | IGROV1 ovarian 41% | OVCAR-3 ovarian 15.1% | HS 578T breast 16.8% | NCI/ADR-RES ovarian 10.5%

Cc1nn2c(-c3nc4cc(Cl)c(Cl)cc4[nH]3)c(-c3ccc(F)cc3)nc2s1
inactive: SR leukemia 41.1% | RPMI-8226 leukemia 20.6% | OVCAR-5 ovarian 23.8% | IGROV1 ovarian 21.2% | NCI/ADR-RES ovarian 21.4%
active: OVCAR-8 ovarian 8.25% | OVCAR-4 ovarian -60% | SK-OV-3 ovarian -73.1% | OVCAR-3 ovarian -13.2% | HS 578T breast 1.04%

CC(C)C[C@@H](NC(=O)[C@@H](Cc1ccccc1)NC(=O)c1cnccn1)B1O[C@H]2[C@H](O)[C@@H](C(=O)NCCCC[C@@H]3NC(=O)[C@@H](Cc4ccccc4)NC(=O)[C@H](CC(=O)O)NC(=O)CNC(=O)[C@H](CCCN=C(N)N)NC3=O)O[C@@H](CN)[C@H]2O1
active: SR leukemia 1.66% | RPMI-8226 leukemia 0.803% | OVCAR-8 ovarian -42.6% | OVCAR-5 ovarian -19.2% | OVCAR-4 ovarian -27.9% | SK-OV-3 ovarian -42.2% | IGROV1 ovarian 4.07% | OVCAR-3 ovarian -55.3% | HS 578T breast 4.75% | NCI/ADR-RES ovarian 7.01%

C/C(=N\Nc1cc(C)c2ccccc2n1)c1ccccn1
inactive: OVCAR-5 ovarian 20.6% | SK-OV-3 ovarian 22.3% | HS 578T breast 35.6%
active: SR leukemia 1.94% | RPMI-8226 leukemia -24% | OVCAR-8 ovarian -23.3% | OVCAR-4 ovarian -8.85% | IGROV1 ovarian -26.7% | OVCAR-3 ovarian -0.251% | NCI/ADR-RES ovarian -8.13%

COc1cccc(-c2nn(-c3ccccc3)cc2-c2ccnc(NCCCNS(=O)(=O)c3ccc(Cl)cc3)c2)c1
inactive: RPMI-8226 leukemia 26.6% | OVCAR-8 ovarian 37.3% | OVCAR-5 ovarian 75.3% | OVCAR-4 ovarian 42.8% | SK-OV-3 ovarian 60.5% | IGROV1 ovarian 41.4% | OVCAR-3 ovarian 54% | HS 578T breast 49.9% | NCI/ADR-RES ovarian 35.6%
active: SR leukemia 7.26%

CN1CCN(c2ccc3nc(-c4[nH]ncc4Nc4ncnc5c4OCCCN5)[nH]c3c2)CC1
active: SR leukemia 3.46% | RPMI-8226 leukemia -36.3% | OVCAR-8 ovarian 0.0729% | OVCAR-5 ovarian -61.4% | OVCAR-4 ovarian -35.2% | SK-OV-3 ovarian -21.5% | IGROV1 ovarian -21.4% | OVCAR-3 ovarian -32.2% | HS 578T breast -5.79% | NCI/ADR-RES ovarian -6.16%

c1ccc(C2Cc3ccccc3C2=NC2CCCCC2)cc1 (stereo not given)
inactive: SR leukemia 91.1% | RPMI-8226 leukemia 100% | OVCAR-8 ovarian 107% | OVCAR-5 ovarian 90.8% | OVCAR-4 ovarian 102% | SK-OV-3 ovarian 110% | IGROV1 ovarian 112% | OVCAR-3 ovarian 121% | HS 578T breast 113% | NCI/ADR-RES ovarian 113%

Clc1ccc2c(NCCNc3nc(-c4ccccc4)cc(-c4ccccc4)n3)ccnc2c1
active: SR leukemia -19.4% | RPMI-8226 leukemia -34.4% | OVCAR-8 ovarian -70.6% | OVCAR-5 ovarian -79.7% | OVCAR-4 ovarian -66.4% | IGROV1 ovarian -83.1% | OVCAR-3 ovarian -85.6% | HS 578T breast -17.2% | NCI/ADR-RES ovarian -41.8%
inactive: SK-OV-3 ovarian 83.6%

Clc1ccccc1-c1nc(Nc2nc3ccccc3s2)nc(C(Cl)(Cl)Cl)n1
active: OVCAR-3 ovarian 4.03%
inactive: SR leukemia 79.6% | RPMI-8226 leukemia 10.1% | OVCAR-8 ovarian 68.6% | OVCAR-5 ovarian 74.3% | OVCAR-4 ovarian 64.6% | SK-OV-3 ovarian 56.8% | IGROV1 ovarian 54.3% | HS 578T breast 70% | NCI/ADR-RES ovarian 50.6%

NC1=NN=C2N(N)C(=O)c3cnn(-c4ccccc4)c3N2c2nc(-c3ccccc3)cc(-c3ccccc3)c21
inactive: SR leukemia 103% | RPMI-8226 leukemia 93.5% | OVCAR-8 ovarian 102% | OVCAR-5 ovarian 104% | OVCAR-4 ovarian 82.8% | SK-OV-3 ovarian 93.2% | IGROV1 ovarian 89% | OVCAR-3 ovarian 116% | HS 578T breast 101% | NCI/ADR-RES ovarian 92.1%

O=C(CI)Nc1ccc(O)c2ccccc12
inactive: OVCAR-5 ovarian 18.5% | OVCAR-4 ovarian 26.6% | SK-OV-3 ovarian 77.5% | HS 578T breast 33.2%
active: SR leukemia -1.5% | RPMI-8226 leukemia -18.8% | OVCAR-8 ovarian -22.9% | IGROV1 ovarian -15.5% | OVCAR-3 ovarian -29.5% | NCI/ADR-RES ovarian -15.1%

COc1cc(-c2cc3ncccc3c3[nH]c(=O)c4cccnc4c23)cc(OC)c1OC
inactive: SR leukemia 20% | OVCAR-8 ovarian 35.9% | OVCAR-5 ovarian 45.4% | OVCAR-4 ovarian 58.1% | SK-OV-3 ovarian 11.2% | IGROV1 ovarian 50.1% | OVCAR-3 ovarian 33.6% | HS 578T breast 10.6% | NCI/ADR-RES ovarian 22.1%
active: RPMI-8226 leukemia 6.32%

CCN(CC)CCCCCCNc1ccnc2cc(Cl)ccc12
inactive: SR leukemia 28.2% | RPMI-8226 leukemia 130% | OVCAR-8 ovarian 117% | OVCAR-5 ovarian 112% | OVCAR-4 ovarian 75.2% | SK-OV-3 ovarian 98.2% | IGROV1 ovarian 124% | OVCAR-3 ovarian 84.6% | HS 578T breast 92.4% | NCI/ADR-RES ovarian 104%

Cn1cc(-c2csc(-c3cn(CCN)c4ccc(Br)cc34)n2)c2cccnc21
inactive: RPMI-8226 leukemia 59.5% | OVCAR-8 ovarian 76.5% | OVCAR-5 ovarian 76.5% | OVCAR-4 ovarian 54.3% | SK-OV-3 ovarian 91.6% | IGROV1 ovarian 38.8% | OVCAR-3 ovarian 72.5% | HS 578T breast 74.5% | NCI/ADR-RES ovarian 86.4%
active: SR leukemia 9.41%

Cc1csc(Nc2nc(-c3ccc(Cl)cc3)nc(C(Cl)(Cl)Cl)n2)n1
inactive: SR leukemia 57% | RPMI-8226 leukemia 76.7% | OVCAR-8 ovarian 89.9% | OVCAR-5 ovarian 99% | OVCAR-4 ovarian 95.5% | SK-OV-3 ovarian 94.1% | IGROV1 ovarian 102% | OVCAR-3 ovarian 67% | HS 578T breast 101% | NCI/ADR-RES ovarian 91.3%

COc1ccc2c(c1)c(-c1nc(-c3c[nH]c4ncccc34)cs1)cn2CCNC(=O)OC(C)(C)C
inactive: SR leukemia 62.7% | RPMI-8226 leukemia 41.2% | OVCAR-8 ovarian 45.7% | OVCAR-5 ovarian 104% | OVCAR-4 ovarian 55.7% | SK-OV-3 ovarian 110% | IGROV1 ovarian 61.1% | OVCAR-3 ovarian 84.4% | HS 578T breast 76.3% | NCI/ADR-RES ovarian 56.6%

Cc1cc(Cl)nc(N(CCCNc2ccnc3cc(Cl)ccc23)Cc2ccco2)n1
inactive: OVCAR-8 ovarian 14.5% | OVCAR-5 ovarian 31.9% | OVCAR-4 ovarian 32% | SK-OV-3 ovarian 40.8% | IGROV1 ovarian 15.3% | OVCAR-3 ovarian 35.7% | HS 578T breast 58.8%
active: SR leukemia -13.7% | RPMI-8226 leukemia -28.9% | NCI/ADR-RES ovarian 5.99%

C[C@@H]1CCCCCCCCC[C@H](O)C(=O)C[C@@H](SC[C@@H](O)C(=O)O)C(=O)O1
inactive: SR leukemia 74.4% | OVCAR-8 ovarian 94.5% | OVCAR-5 ovarian 104% | OVCAR-4 ovarian 110% | SK-OV-3 ovarian 104% | IGROV1 ovarian 115% | OVCAR-3 ovarian 107% | HS 578T breast 113% | NCI/ADR-RES ovarian 106%
active: RPMI-8226 leukemia -2.38%

Nc1c(C(=O)Nc2c(Cl)cccc2Cl)sc2nc3c(cc12)CCCC3
inactive: SR leukemia 12% | RPMI-8226 leukemia 93.4% | OVCAR-8 ovarian 84.9% | OVCAR-5 ovarian 105% | OVCAR-4 ovarian 89.9% | SK-OV-3 ovarian 83.3% | IGROV1 ovarian 79.5% | OVCAR-3 ovarian 64% | HS 578T breast 82.3% | NCI/ADR-RES ovarian 60.8%

CCOC(=O)C/C(=C\c1ccccc1)C(C)=O
inactive: SR leukemia 96.7% | RPMI-8226 leukemia 95% | OVCAR-8 ovarian 90.9% | OVCAR-5 ovarian 108% | OVCAR-4 ovarian 112% | SK-OV-3 ovarian 75.1% | IGROV1 ovarian 109% | OVCAR-3 ovarian 107% | HS 578T breast 108% | NCI/ADR-RES ovarian 110%

O=C1CCC/C=C\C[C@H]2C=C(Cl)C(=O)/C2=C/C[C@H](CCCCC(F)(F)F)OC(=O)CCC/C=C\C[C@H]2C=C(Cl)C(=O)/C2=C/C[C@H](CCCCC(F)(F)F)O1
inactive: OVCAR-4 ovarian 19.7% [7.5 µM] | HS 578T breast 21.8% [7.5 µM] | NCI/ADR-RES ovarian 12.5% [7.5 µM]
active: SR leukemia -14.6% [7.5 µM] | RPMI-8226 leukemia -14.9% [7.5 µM] | OVCAR-8 ovarian -4.7% [7.5 µM] | OVCAR-5 ovarian -33.6% [7.5 µM] | SK-OV-3 ovarian -2.87% [7.5 µM] | IGROV1 ovarian -48.2% [7.5 µM] | OVCAR-3 ovarian -81.3% [7.5 µM]

Cc1cc(N(CCCNc2ccnc3cc(Cl)ccc23)Cc2ccco2)nc(N2CCN(C)CC2)n1
inactive: OVCAR-8 ovarian 55.4% | OVCAR-5 ovarian 73.9% | OVCAR-4 ovarian 57% | SK-OV-3 ovarian 98% | IGROV1 ovarian 38.5% | OVCAR-3 ovarian 56.6% | HS 578T breast 67.6% | NCI/ADR-RES ovarian 59.8%
active: SR leukemia -16.7% | RPMI-8226 leukemia 3.87%
